According to PubChem BioAssay (Tox21):
Values joined by “and” are separate entries in the source; they are usually repeats but may differ in a detail not shown here. Equal entries are not always repeated. Results filed as inconclusive are left out. A call without a number means that no potency is given here. A structure can be active in one record and inactive in another. Active and inactive are the calls of the source. Unless noted, calls follow the shape of the dose curve; as a rule, active = well fitted curve in the direction sought with a large enough effect in the repeat runs; inconclusive = weak or mixed curves; inactive = no such curve, though single readings can be large; an effect the other way counts as inactive or inconclusive.

Tests used:
[1] = Human pregnane X receptor (PXR) small molecule agonists, qHTS cell viability counter screen (AID 1346977); also: nearly all actives have a fitted effect of over 50% in size; also: potency is read from the fitted curve at half-maximal effect
Summary of the method: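 Measures live-cell protease fluorescence (CellTiter-Fluor) in PXR-Luc HepG2 cells treated 24hr with compounds at 37C. Cells had 5hr to attach before pin transfer of DMSO solutions.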

[2] = Caspase-3/7 induction in HepG2 cells by small molecules, qHTS assay (AID 1346978); also: nearly all actives have a fitted effect of over 15% in size; also: potency is read from the fitted curve at half-maximal effect
Summary of the method: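 Wild-type HepG2 cells, 2,000/well, settled 5 hr at 37 C and 5% CO2, then compound-treated for 17 hr; caspase-3/7 activity read by luminescent Caspase-Glo 3/7 after 30 min at room temperature.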

[3] = Caspase-3/7 induction in CHO-K1 cells by small molecules, qHTS cell viability counter screen (AID 1346979); also: nearly all actives have a fitted effect of over 35% in size; also: potency is read from the fitted curve at half-maximal effect
Summary of the method: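 In the same wells as the caspase read, viability of compound-treated wild-type CHO-K1 cells was assessed using CellTiter-Fluor, added after 16hr at 37C and measured by fluorescence following 1hr further incubation.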

[4] = Caspase-3/7 induction in CHO-K1 cells by small molecules, qHTS assay (AID 1346980); also: nearly all actives have a fitted effect of over 15% in size; also: potency is read from the fitted curve at half-maximal effect
Summary of the method: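 Wild-type CHO-K1 cells exposed to compounds for 17hr at 37 C, 5% CO2. Caspase-3/7 activity then measured by Caspase-Glo 3/7 luminescence after 30min at room temperature.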

[5] = Caspase-3/7 induction in HepG2 cells by small molecules, qHTS cell viability counter screen (AID 1346981); also: nearly all actives have a fitted effect of over 30% in size; also: potency is read from the fitted curve at half-maximal effect
Summary of the method: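 Multiplexed with the caspase-3/7 assay: HepG2 cells, 16 hr compound treatment, CellTiter-Fluor viability detection by fluorescence.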

[6] = target: Nuclear receptor subfamily 1 group I member 2 (Homo sapiens) (UniProt O75469); assay: Human pregnane X receptor (PXR) small molecule agonists, qHTS assay (AID 1346982); also: nearly all actives have a fitted effect of over 35% in size; also: potency is read from the fitted curve at half-maximal effect
Summary of the method: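 We seeded PXR-Luc HepG2 cells in assay medium containing 5% charcoal-stripped FBS, added compounds 5 hr later, incubated 24 hr, and read luminescence with ONE-Glo reagent.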

[7] = target: Thyrotropin-releasing hormone receptor (Homo sapiens) (UniProt P34981); assay: qHTS assay to identify small molecule agonists of the thyrotropin-releasing hormone receptor (TRHR) signaling pathway (AID 1346891; calls by dose curve;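 also: HEK293 cells expressing TRHR with calcium dye readout; series mostly up to about 58 µM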)
Summary of the method: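 Agonist-mode calcium mobilisation screen: TRHR-transfected HEK293 cells cultured overnight (18 h), dye-loaded for 2 h at 37 °C, exposed to compounds, and monitored by fluorescence for 3 min.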

[8] = target: Nuclear receptor subfamily 1 group I member 2 (Rattus norvegicus) (UniProt Q9R1A7); assay: Rat pregnane X receptor (rPXR) activation by small molecules, qHTS assay (AID 1346983); conditions: rPXR luciferase reporter cells, One-Glo luminescence, 24 h; max activation: stronger effect = higher value; also: nearly all actives have a fitted effect of over 20% in size
Summary of the method: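 Cell-based rPXR activation assay: rPXR cells, 2,000 per well, rested 5hr at 37 C, then exposed to compounds in DMSO for 24 hr at 37 C. Luciferase activity read by One-Glo luminescence after 30 min at room temperature.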

[9] = target: Nuclear receptor subfamily 1 group I member 2 (Homo sapiens) (UniProt O75469); assay: CYP3A4 induction through human pregnane X receptor (PXR) by small molecules, qHTS assay (AID 1346984); also: nearly all actives have a fitted effect of over 40% in size
Summary of the method: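 qHTS, concentration-response format: HepG2 DPX-2 line, PXR/CYP3A4-luc. Exposure 24 h, 37C. Substrate Luciferin-IPA 3uM final, 3 h. Detection One-Glo, 30 min RT.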

[10] = target: Nuclear receptor subfamily 1 group I member 2 (Homo sapiens) (UniProt O75469); assay: Human pregnane X receptor (PXR) activation by small molecules, qHTS assay (AID 1346985); also: nearly all actives have a fitted effect of over 40% in size
Summary of the method: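 DPX-2 cells (HepG2 co-transfected with a PXR response element and a CYP3A4-promoter luciferase construct) were seeded at 2,000 per well, rested 5 hr at 37C, then exposed to DMSO-dissolved compounds for 24 hr. Activation was read as luciferase luminescence.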

Chain of Nuclear receptor subfamily 1 group I member 2 (Rattus norvegicus) (Q9R1A7 whole entry, looked up): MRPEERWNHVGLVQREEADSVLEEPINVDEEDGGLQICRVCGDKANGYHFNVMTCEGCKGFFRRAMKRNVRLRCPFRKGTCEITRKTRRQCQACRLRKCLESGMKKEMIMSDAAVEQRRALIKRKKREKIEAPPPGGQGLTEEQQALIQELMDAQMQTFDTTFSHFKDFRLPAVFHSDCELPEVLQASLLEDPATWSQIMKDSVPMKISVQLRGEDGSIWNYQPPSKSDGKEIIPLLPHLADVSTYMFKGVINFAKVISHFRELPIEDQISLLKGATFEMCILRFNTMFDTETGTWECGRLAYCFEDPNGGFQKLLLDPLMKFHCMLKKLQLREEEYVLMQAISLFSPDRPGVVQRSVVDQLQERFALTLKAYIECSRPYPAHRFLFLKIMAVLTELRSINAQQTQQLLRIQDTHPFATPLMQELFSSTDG
Chain of Nuclear receptor subfamily 1 group I member 2 (Homo sapiens) (O75469 whole entry, looked up): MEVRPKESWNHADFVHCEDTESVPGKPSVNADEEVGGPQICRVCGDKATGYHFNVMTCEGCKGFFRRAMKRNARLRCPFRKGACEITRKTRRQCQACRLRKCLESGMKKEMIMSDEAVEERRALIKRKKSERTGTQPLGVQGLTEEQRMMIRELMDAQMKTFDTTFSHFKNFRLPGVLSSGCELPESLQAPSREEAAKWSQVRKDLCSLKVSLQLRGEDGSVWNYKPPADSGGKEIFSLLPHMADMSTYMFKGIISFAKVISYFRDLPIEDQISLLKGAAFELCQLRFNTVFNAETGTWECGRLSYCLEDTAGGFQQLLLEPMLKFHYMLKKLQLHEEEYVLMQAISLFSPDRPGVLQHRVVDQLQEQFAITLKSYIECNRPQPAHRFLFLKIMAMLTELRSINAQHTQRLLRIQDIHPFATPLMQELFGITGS
Chain of Thyrotropin-releasing hormone receptor (Homo sapiens) (P34981 whole entry, looked up): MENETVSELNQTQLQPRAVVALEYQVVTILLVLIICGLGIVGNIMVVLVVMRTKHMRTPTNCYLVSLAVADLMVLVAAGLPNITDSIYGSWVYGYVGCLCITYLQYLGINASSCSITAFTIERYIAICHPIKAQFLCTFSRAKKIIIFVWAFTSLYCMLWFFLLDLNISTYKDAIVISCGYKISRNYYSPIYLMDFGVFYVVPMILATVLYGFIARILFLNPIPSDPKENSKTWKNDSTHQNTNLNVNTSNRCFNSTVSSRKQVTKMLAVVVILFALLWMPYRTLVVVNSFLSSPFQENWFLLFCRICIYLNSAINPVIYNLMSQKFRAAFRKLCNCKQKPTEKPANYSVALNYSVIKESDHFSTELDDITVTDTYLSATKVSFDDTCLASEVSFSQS

Row | SMILES | Potency [1] | Potency [2] | Potency [3] | Potency [4] | Potency [5] | Potency [6] | Potency [7] | max activation [8] | Potency [9] | Potency [10]
1 | Cc1ccc(C)c(O)c1C | inactive | inactive | inactive | inactive | inactive | inactive | – | – | – | –
2 | CC(=O)CC/C=C(\C)CCC=C(C)C | inactive | inactive | inactive | inactive | inactive | inactive and 54.5 µM (active) | – | – | – | –
3 | c1ccc2sc(SSN3CCOCC3)nc2c1 | inactive | inactive | 61 µM (active) and 61.1 µM (active) | inactive | inactive | 61 µM (active) and 68.6 µM (active) | – | – | – | –
4 | c1ccc2c(c1)Oc1ccccc1S2 | inactive | inactive | inactive | inactive | inactive | inactive | – | – | – | –
5 | CC1=CC2C3CC(C=C3C)C2C1 (centres undefined) | inactive | inactive | inactive | inactive | inactive | inactive and 27.3 µM (active) | – | – | – | –
6 | Clc1nc(Cl)c(Cl)c(Cl)c1Cl | inactive | inactive | inactive | inactive | inactive | inactive | – | – | – | –
7 | CCC(C)CO (centres undefined) | inactive | inactive | inactive | inactive | inactive | inactive | – | – | – | –
8 | CC(C)=CCCC(C)CCO (centres undefined) | inactive | inactive | inactive | inactive | inactive | inactive | – | – | – | –
9 | CC(=O)C1(C)CC2=C(CCCC2(C)C)CC1C (centres undefined) | inactive | inactive | inactive | inactive | inactive | inactive | – | – | – | –
10 | c1ccc(Nc2ccccc2)cc1 | inactive | inactive | inactive | inactive | inactive | 61.1 µM (active) and inactive | – | – | – | –
11 | CCCCCCCCCCCO | inactive | inactive | inactive | inactive | inactive | inactive | – | – | – | –
12 | CCC(C)c1ccccc1O (centres undefined) | inactive | inactive | inactive | inactive | inactive | inactive | – | – | – | –
13 | CC(C(=O)O)c1cccc(C(=O)c2ccccc2)c1 (centres undefined) | – | inactive | inactive | inactive | inactive | – | inactive | – | – | –
14 | NC=O | inactive | inactive | inactive | inactive | inactive | inactive | – | – | – | –
15 | S=C(NC1CCCCC1)NC1CCCCC1 | inactive | inactive | 60 µM (active) and 43.3 µM (active) | inactive | inactive | 26.8 µM (active) and 19.3 µM (active) | – | – | – | –
16 | CCCCc1oc2ccccc2c1C(=O)c1cc(I)c(OCCN(CC)CC)c(I)c1 | 43.6 µM (active) and 26.6 µM (active) | – | 48.9 µM (active) | inactive | 48.9 µM (active) | 3.09 µM (active) and 4.22 µM (active) | inactive | – | – | –
17 | O=C(c1ccccc1)c1ccccc1O | inactive | inactive | inactive | inactive | inactive | inactive | – | – | – | –
18 | CC(C)=CCC/C(C)=C\CO | inactive | inactive | inactive | inactive | inactive | – | – | – | – | –
19 | CN(C)CCC=C1c2ccccc2CCc2ccccc21 | 44.7 µM (active) and 48.6 µM (active) and 26.6 µM (active) | 68.6 µM (active) and inactive | 61.1 µM (active) | inactive | inactive | 19.3 µM (active) and inactive | – | – | – | –
20 | CN(C)c1nc(N(C)C)nc(N(C)C)n1 | inactive | inactive | inactive | inactive | inactive | – | – | – | – | –

Row | SMILES | Potency [1] | Potency [2] | Potency [3] | Potency [4] | Potency [5] | Potency [6] | Potency [7] | max activation [8] | Potency [9] | Potency [10]
21 | CCCCCCCCCC(=O)OC | inactive | inactive | inactive | inactive | inactive | 47.7 µM (active) and inactive | – | – | – | –
22 | OC(CCl)CCl | inactive | inactive | inactive | inactive | inactive | inactive | – | – | – | –
23 | O=C=Nc1ccc(Cc2ccc(N=C=O)cc2)cc1 | inactive | inactive | inactive | inactive | inactive | – | – | – | – | –
24 | CC(C)CC(C)(O)C#CC(C)(O)CC(C)C (centres undefined) | 31.6 µM (active) and inactive | inactive | 15 µM (active) and inactive | 42.4 µM (active) and inactive | inactive | – | – | – | – | –
25 | OCCO | inactive | inactive | inactive | inactive | inactive | inactive | – | – | – | –
26 | CC(C)OC=O | inactive | inactive | inactive | inactive | inactive | inactive | – | – | – | –
27 | O=C(c1ccc(OCCN2CCCCC2)cc1)c1c(-c2ccc(O)cc2)sc2cc(O)ccc12 | 21.7 µM (active) and 24.3 µM (active) and 23.7 µM (active) | 68.7 µM (active) and inactive | 54.5 µM (active) and 61.1 µM (active) and 26.6 µM (active) | inactive | 61.2 µM (active) and 61.1 µM (active) | – | – | – | – | –
28 | COC(=O)Nc1nc2ccc(S(=O)c3ccccc3)cc2[nH]1 (centres undefined) | inactive | inactive | 8.41 µM (active) | inactive | inactive | 68.5 µM (active) and 8.41 µM (active) | – | – | – | –
29 | O=c1oc(=O)c2cc3c(=O)oc(=O)c3cc12 | inactive | inactive | inactive | inactive | inactive | – | – | – | – | –
30 | c1cc(N(CC2CO2)CC2CO2)ccc1OCC1CO1 (centres undefined) | 61.1 µM (active) | – | 48.6 µM (active) and 27.3 µM (active) | inactive | 54.5 µM (active) and 27.3 µM (active) | 48.6 µM (active) and 24.3 µM (active) | inactive | – | – | –
31 | CC(=O)c1ccccn1 | inactive | inactive | inactive | inactive | inactive | inactive | – | – | – | –
32 | c1cc(-c2ccncc2)ccn1 | inactive | inactive | inactive | inactive | inactive | inactive | – | – | – | –
33 | CCCCC(CC)COCC1CO1 (centres undefined) | inactive | inactive | inactive | inactive | inactive | inactive | – | – | – | –
34 | CCCCOCCOCCO | inactive | inactive | inactive | inactive | inactive | inactive | – | – | – | –
35 | COC(=O)C1=C(C)NC(C)=C(C(=O)OCCN(C)Cc2ccccc2)C1c1cccc([N+](=O)[O-])c1 (centres undefined) | 27.1 µM (active) and 26.6 µM (active) | inactive | 30.5 µM (active) and 26.6 µM (active) | inactive | 48.3 µM (active) and 26.6 µM (active) | – | – | – | – | –
36 | Cc1cccc([N+](=O)[O-])c1C | inactive | inactive | inactive | inactive | inactive | inactive | – | – | – | –
37 | Nc1ncnc2nc[nH]c12 | inactive | inactive | inactive | inactive | inactive | 27.3 µM (active) and inactive | – | 0.861% (inactive) | inactive | inactive
38 | COc1ccc(OC)c(C(O)CNC(=O)CN)c1 (centres undefined) | inactive | inactive | inactive | inactive | inactive | inactive | – | 1.02% (inactive) | inactive | inactive
39 | CCCCC(CC)COC(=O)c1ccc(N(C)C)cc1 (centres undefined) | inactive | inactive | inactive | inactive | inactive | inactive and 54.5 µM (active) | – | -1.01% (inactive) | inactive | inactive
40 | COc1ccccc1/C=C/C=O | inactive | inactive | – | inactive | inactive | – | – | – | – | –
